# Assay results taken from PubChem BioAssay (Tox21).
# Inconclusive results are not listed. Entries that show only a call come without a potency. The source made the active and inactive calls. Calls come from the whole dose curve; as a rule, active = well fitted cell-killing curve with a large enough effect in the repeat runs; inconclusive = weak or mixed curves, or effect the other way; inactive = flat fitted curve, though single readings scatter.
# Assays:
# [1] = cAMP Responsive Elements (CRE) small molecule antagonists, cell-based qHTS assay: qHTS cell viability counter screen (AID 2060913); note: nearly all actives have a fitted effect of over 40% in size
# In short: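 Cytotoxicity read in the same wells as the CRE-bla HEK293T antagonist assay: after 3 h compound with 0.25 uM NKH477 final and 2 h beta-lactamase substrate, CellTiter-Glo luminescence measured.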
# [2] = cAMP Responsive Elements (CRE) small molecule agonists, cell-based qHTS assay: qHTS cell viability counter screen (AID 2060914);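 note: viability read after 3 h of compound exposure; nearly all actives have a fitted effect of over 50% in size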
# In short: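 Cytotoxicity counter screen multiplexed with the CRE-bla reporter assay in HEK 293T cells: 3 h compound exposure at 37 °C, followed by CellTiter-Glo luminescence measured in the same wells.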
SMILES,Potency [1],Potency [2]
CN(C)CCCNCCC#N,inactive,inactive
C=CC(O)CCCCC (centres undefined),inactive,inactive
C=C(C)C(=O)O[C@H]1C[C@@H]2CC[C@@]1(C)C2(C)C,inactive,inactive
Nc1ccc(O)c(N)c1,inactive,inactive
Cc1cc(O)ccc1N,inactive,inactive
c1cnc2c(n1)CCCC2,inactive,inactive
CCc1occc(=O)c1O,inactive,inactive
Cn1c(NCCN(CCO)CCCc2ccc([N+](=O)[O-])cc2)cc(=O)n(C)c1=O,inactive,inactive
COc1cc2nc(N3CCN(C(=O)C4COc5ccccc5O4)CC3)nc(N)c2cc1OC (centres undefined),inactive,inactive
CCCCCCCCCCC(=O)O,inactive,inactive
CC1=C2[C@H](/C=C(\C)C(=O)O)CC[C@@H](C)[C@H]2CC1,inactive,inactive
OCCNCCO,inactive,inactive
O=C1NCCN1,inactive,inactive
COP(=O)(OC)OC(c1ccc(Cl)cc1)P(=O)(OC)OC (centres undefined),inactive,inactive
c1ccc2nccnc2c1,inactive,inactive
Oc1ccccc1Cc1ccccc1O,inactive,inactive
Fc1ccc(C(c2ccc(F)cc2)N2CCN(C/C=C/c3ccccc3)CC2)cc1,inactive,inactive
CCOC(=O)/C=C/C(=O)O,inactive,inactive
NCCCCCCN,inactive,inactive
C=CC(=O)NC(C)(C)C,inactive,inactive
CC(=O)N(c1onc(C)c1C)S(=O)(=O)c1ccc(N)cc1,inactive,inactive
CO/N=C(/C(=O)N[C@@H]1C(=O)N2C(C(=O)[O-])=C(C[n+]3ccn4ncccc43)CS[C@H]12)c1nsc(N)n1,inactive,inactive
